Sfp inh – Sfp phosphopantetheinyl transferase inhibition. Q9F4F7. Biochemical Sfp PPTase activity, qHTS. Potency, µM, for inactives: largest response in the series, negative = inhibition, actives largely listed as inhibitors. 3.5% of 310,000 active. AID 1490;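 also: the enzyme is Sfp with the accession as filed and its product quenches rhodamine fluorescence; 0% = enzyme reaction without inhibitor and -100% = no enzyme wells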
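Step 1, compound plus 15 nM Sfp-PPTase, 15 min, room temperature. Step 2, add rhodamine-CoA (5 uM) and BHQ-2-YbbR (12.5 uM). Step 3, read 525/598 nm fluorescence at 0 and 30 min.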
HP1b chromo inh – HP1-beta chromodomain-methylated histone interaction inhibition. Potency, µM (titrated, usually from 114 µM), for inactives: top-dose activity change, negative = inhibition, hits mostly inhibitors. P83916. AID 540317. 0.56% of 390,000 active. AlphaScreen HP1-beta / biotin-H3K9me3 peptide binding; also: nearly all actives have a fitted effect of over 70% in size
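Compound inhibition of the preformed complex between 50 nM HP1-beta and 50 nM biotinylated H3K9me3 peptide was read by AlphaScreen. Buffer was PBS pH 7.4 with 0.01% Tween-20. Incubations ran 30 min at room temperature, with 10 ug/mL donor/acceptor beads.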
BAZ2B inh – inhibitors of human BAZ2B bromodomain; AlphaScreen BAZ2B-H3K14Ac peptide displacement; Potency, µM (highest dose often 114 µM), for the others: at the highest dose activity change, negative = inhibition, most hits filed as inhibitors; 4.4% of 360,000 active; AID 504333; also: % is scaled to controls: 0 for no effect and ±100 for the full control effect; nearly all actives have a fitted effect of over 60% in size
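Complex of BAZ2B and biotin-H3K14Ac (50 nM apiece) forms over 30 min at RT, then faces library compounds up to 110 uM for another 30 min; AlphaScreen beads added, 20 min dark incubation, luminescence read.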
G9a inh – blocks human histone lysine methyltransferase G9a; Potency, µM (series often up to 102 µM), without a hit: at the top dose activity, negative = inhibition, actives largely listed as inhibitors; Q96KQ7; G9a H3K9 monomethylation, AlphaScreen, 2 h; 8.8% of 350,000 active; also: % is scaled to controls: 0 for no effect and ±100 for the full control effect; nearly all actives have a fitted effect of over 75% in size
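Methyltransferase reactions run at room temperature for 2 h (20 nM enzyme, 500 nM biotin-H3K9 peptide, 20 uM SAM) after a 15 min compound preincubation; product detected by AlphaScreen beads and anti-H3K9me1 antibody.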
L3MBTL1 inh – blocks human L3MBTL1 | Potency, µM (doses to about 57.1 µM), for the others: at the highest dose activity, negative = inhibition, usual class: inhibitors | AlphaScreen L3MBTL1–H3K9me1 peptide binding | Q9Y468 | 0.66% of 230,000 active; also: % is scaled to controls: 0 for no effect and ±100 for the full control effect; nearly all actives have a fitted effect of over 60% in size
Target sequence (Q9Y468 whole entry, looked up): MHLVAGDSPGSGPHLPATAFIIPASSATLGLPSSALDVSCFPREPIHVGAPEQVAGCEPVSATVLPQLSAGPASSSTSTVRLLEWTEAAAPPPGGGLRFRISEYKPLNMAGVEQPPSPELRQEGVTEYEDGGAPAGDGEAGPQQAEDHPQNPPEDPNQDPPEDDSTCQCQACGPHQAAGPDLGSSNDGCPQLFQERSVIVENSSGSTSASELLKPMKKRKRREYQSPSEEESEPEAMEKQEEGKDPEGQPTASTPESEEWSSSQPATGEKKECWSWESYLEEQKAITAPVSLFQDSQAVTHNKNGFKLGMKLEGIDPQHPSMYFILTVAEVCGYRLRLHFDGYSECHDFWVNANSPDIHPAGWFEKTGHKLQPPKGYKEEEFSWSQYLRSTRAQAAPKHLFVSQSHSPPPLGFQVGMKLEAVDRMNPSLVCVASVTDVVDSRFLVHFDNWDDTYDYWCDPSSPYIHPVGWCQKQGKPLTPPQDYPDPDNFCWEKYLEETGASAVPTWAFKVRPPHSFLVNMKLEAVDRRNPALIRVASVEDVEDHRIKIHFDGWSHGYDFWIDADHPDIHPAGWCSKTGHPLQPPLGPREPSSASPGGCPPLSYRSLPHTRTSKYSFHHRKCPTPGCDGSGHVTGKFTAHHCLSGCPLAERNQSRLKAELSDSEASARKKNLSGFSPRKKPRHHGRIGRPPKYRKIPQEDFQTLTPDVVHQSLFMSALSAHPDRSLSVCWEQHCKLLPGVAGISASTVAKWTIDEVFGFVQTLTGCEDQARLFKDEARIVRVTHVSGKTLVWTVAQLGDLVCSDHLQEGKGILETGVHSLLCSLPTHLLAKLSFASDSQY
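L3MBTL1 50 nM + b-AHA-H3(1-15)K9me1 75 nM, 30 min RT; compound added, 30 min RT; streptavidin donor/Ni-chelate acceptor beads 10 ug/mL each final, 30 min RT dark; AlphaScreen read.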
JMJD2A Tudor inh – inhibitors of human JMJD2A Tudor domain. AID 504339. 4.4% of 390,000 active. O75164. AlphaScreen JMJD2A-Tudor / H3K4me3 peptide binding. Potency, µM (titrated, usually from 114 µM), inactives show at the top dose activity change, negative = inhibition, usual class: inhibitors; also: % is scaled to controls: 0 for no effect and ±100 for the full control effect; nearly all actives have a fitted effect of over 50% in size
Numbers without * were called inactive; ? = inconclusive; / = no result given; ! = not active in a repeat; [ ] = remark or other dose. Most compounds without a hit are left out; they make up all but 12% or so of the library. Calls follow the shape of the dose curve; as a rule, active = well fitted curve in the direction sought with a large enough effect; inconclusive = small, poorly fitted or top-dose-only effect, or another doubt; inactive = no such curve, though single readings can be large; an effect the other way counts as inactive or inconclusive. Potency is read from the fitted curve at half-maximal effect.

SMILES | Sfp inh | HP1b chromo inh | BAZ2B inh | G9a inh | L3MBTL1 inh | JMJD2A Tudor inh
O=C(O)Cc1cn(-c2ccccc2)nc1-c1ccc(Cl)cc1 | 44.7µM*! | 23.0% | 1.7% | 7.4% | 8.9% | 7.8%
CC(=O)c1[nH]c(C)c(C(C)=O)c1C | 18.1% | 14.3% | ? | 15.3% | -1.4% | 1.8%
Cn1cccc1CC(=O)N/N=C/c1ccco1 | -18.9% | 1.5% | ? | / | -8.6% | -25.3%
CCOC(=O)c1cc(S(=O)(=O)Nc2cc(F)ccc2C)[nH]n1 | / | 20.0%[57 µM] | ? | 17.8µM* | / | -28.8%
O=C(O)c1ccc2c(c1)OCO2 | 10.3% | / | / | / | / | /
CC1=C([N+](=O)[O-])C(c2ccc(O)c(O)c2)NC(=O)N1 (centres undefined) | ? | 11.4% | 18.8% | 10µM* | / | -19.2%
C(=N\Nc1nc2ccccc2[nH]1)/c1cccc2nccnc12 | 9.8% | 20.7% | -34.6% | -4.9% | / | ?
c1ccc2c(c1)Sc1ccccc1N2CCN1CCCC1 | 0.4% | / | / | -40.8%[12.7 µM] | / | /
Cc1ccc(-n2c(Cc3cccn3C)nnc2SCC(=O)NCc2ccc3c(c2)OCO3)cc1 | 0.7% | -6.3% | 50.1µM* | ? | -29.9% | ?
O=C(N/N=C/c1ccc(Br)cc1)c1cc[n+](Cc2ccccc2)cc1 | 79.4µM* | 18.7% | -7.3% | ? | -1.6% | -24.0%
Cc1cccc(C(=O)Nc2nnc(C3=COCCO3)o2)c1 | -3.9% | 22.6% | 7.94µM* | 7.1% | ? | 39.8µM*
O=c1cc(N2CCN(Cc3ccccc3)CC2)[nH]c(=O)n1-c1cccc(C(F)(F)F)c1 | 9.5% | 7.4% | -3.3% | -11.8%[59 µM] | -21.6% | -15.1%
Cc1cccc2nc(CSC(=N)N)c(Br)n12 | -8.9% | 35.9% | -30.7% | 8.91µM* | 9.4% | -0.7%
CN(C)c1ccc(/C=N/NC(=O)c2sccc2-n2cccc2)cc1 | -4.7% | 16.9% | -24.3% | 28.2µM* | -23.2% | -16.9%
Cc1c(Cl)cccc1NC(=O)COCc1cc(-c2ccc3c(c2)OCO3)on1 | / | 28.0% | -1.1% | -1.4%[59 µM] | / | -0.7%
COC(=O)c1sc(-c2ccccc2)cc1NC(=O)c1cccc(Cl)c1 | / | 38.4% | 0.6% | 7.2%[59 µM] | / | 13.8%
O=C(N/N=C/c1cc(Cl)cc([N+](=O)[O-])c1O)c1cc(-c2ccccn2)nc2ccccc12 | -0.2% | ? | ? | -5.7%[12.7 µM] | / | 44.7µM*
CCc1ccccc1NC(=O)C1C2C=CC(O2)C1C(=O)O (centres undefined) | -26.7% | 76.5% | -5.0% | 35.5µM* | -6.2% | 4.5%
Cc1[nH]n(-c2ncc(-c3ccccc3)s2)c(=O)c1C(c1ccc(Br)cc1)C(C#N)C#N (centres undefined) | 56.2µM* | 39.8µM* | 35.5µM* | ? | -21.2% | 50.1µM*
C=C1C[C@@]23CC4C5[C@@]6(C)C[C@H](O)C[C@@]57C2[C@H](O)[C@@H]1[C@H](O)[C@H]3[C@H]7N4C6 | 26.2% | / | / | / | / | /
O=C(O)c1cc(Br)ccn1 | 35.5µM* | 7.4% | / | 15.8µM* | / | 3.16µM*
COc1ccc(CNc2ccc3c(c2)nc(C)n3C)cc1OC | 27.5% | 14.8% | -19.6% | 39.8µM* | / | -13.8%
Cc1cccc(C)c1NC(=O)Cn1c(=O)n(CCC(=O)NCc2ccccc2Cl)c(=O)c2sccc21 | / | 38.2% | -35.8% | -2.1%[59 µM] | / | 1.7%
N#Cc1c(-c2ccc(Cl)cc2)cc(-c2ccccc2)nc1SCC(=O)O | -14.1% | 45.6% | 56.2µM* | ? | 1.3% | -25.5%
CNS(=O)(=O)c1cccc(C(=O)OCC(=O)c2ccc(S(=O)(=O)N3CCCCC3)cc2)c1 | / | 41.5% | -34.5% | 28.2µM* | -10.6% | -13.6%
SMILES | Sfp inh | HP1b chromo inh | BAZ2B inh | G9a inh | L3MBTL1 inh | JMJD2A Tudor inh
COc1cccc(C(=O)Nc2ccccc2-c2nnc(-c3cccc(OC)c3)o2)c1 | / | 34.1% | -15.0% | -3.0%[59 µM] | / | -1.1%
CCN1C(c2ccccc2)=C(c2ccccc2)S/C1=C/C=C1\SC(=S)N(C)C1=O | ? | 11.2µM* | 2.51µM* | 5.62µM* | ? | 8.91µM*
Cc1ccc(Sc2ccc(CO)cc2[N+](=O)[O-])cc1 | -10.2% | -22.2% | ? | -47.3% | -6.3% | ?
COc1ccc(NC(=S)NC(NC(=O)c2cccc(C)c2)C(Cl)(Cl)Cl)c([N+](=O)[O-])c1 (centres undefined) | ? | -37.9% | ? | ? | -20.7% | -13.7%[11.4 µM]
C=CCSc1nc2ccccc2c(=O)[nH]1 | -9.5% | 29.1% | -5.2% | 14.2% | 7.8% | -17.0%
NNc1ccc2c(C(F)(F)F)cc(C(F)(F)F)nc2n1 | 56.2µM* | 39.7% | -11.0% | 35.5µM* | 6.8% | -26.6%
COc1ccc(O)c(C(=O)c2cc(SCC(=O)O)c3nc4sc5c(c4c(=O)n3c2)CCCC5)c1 | ? | 25.1µM* | 22.4µM* | -32.9%[12.7 µM] | / | 25.1µM*
OCCN(Cc1ccccc1)Cc1ncccc1O | / | 32.5% | / | / | / | -9.1%
Cc1cc(C(=O)OCC(=O)NC2CCCCC2)c(C)o1 | 23.6% | 21.0% | ? | 3.4% | / | -12.7%
O=C([O-])[C@@H]1[O][Sb+]([O][Sb+]2[O][C@H]([C@H](O)CO)[C@H](O)[C@H](C(=O)[O-])[O]2)[O][C@H]([C@H](O)CO)[C@@H]1O | -2.1% | / | / | / | / | /
CC1(C)O[C@@H]2C[C@H]3[C@@H]4CCC5=CC(=O)C=C[C@]5(C)[C@H]4C(O)C[C@]3(C)[C@]2(C(=O)CO)O1 (some centres undefined) | 15.0% | / | / | 11.3%[12.7 µM] | / | /
CCOC(=O)c1ccc(N2C(=O)c3n[nH]c(-c4ccco4)c3C2c2ccc(F)cc2)cc1 (centres undefined) | / | -13.7% | / | 11.2µM* | / | ?
C=C(C)CC1Nc2ccccc2NC1CC(=C)C (centres undefined) | ? | -39.3% | 50.1µM* | ? | -10.6%[11.4 µM] | 79.4µM*
CC1CCN(c2nc3c(S(=O)(=O)c4ccc(Cl)cc4)nnn3c3ccsc23)CC1 | / | 65.4% | -2.0% | 19.8%[59 µM] | / | 10.3%
Cc1cc(C)nc(NS(=O)(=O)c2ccc(Br)s2)c1 | ? | 30.1% | -1.6% | 50.1µM* | / | -21.4%
CCC(C)c1ccc(S(=O)(=O)N2CCN(C(C)CC(=O)O)CC2)cc1 (centres undefined) | -8.5% | -26.6% | / | 7.08µM* | 6.0% | 3.55µM*
Cc1ccc2nc(SC(C)C(=O)N3CCCC3)[nH]c2c1 (centres undefined) | 9.4% | 14.0% | -6.5% | 28.2µM* | 6.0% | 0.3%
Cc1c(C(=O)Oc2ccc(-c3cnc4ccccc4n3)cc2)cccc1[N+](=O)[O-] | 50.1µM* | 17.2% | -24.3% | 20µM* | -1.0% | -34.1%
